Test results reported in the OligoGym collection.

Legend:
Experiment in all cases: pooled miR-30 sensor sort-seq; sequence = guide strand
Conditions in all cases: shRNA
HCST = molecular target: HCST
HBQ1 = molecular target: HBQ1
HDGF = molecular target: HDGF
HCK = molecular target: HCK
HDHD2 = molecular target: HDHD2
HHATL = molecular target: HHATL
HIST1H4A = molecular target: HIST1H4A
HIST2H3A = molecular target: HIST2H3A
HKR1 = molecular target: HKR1
HLA-DRA = molecular target: HLA-DRA
HLA-DMA = molecular target: HLA-DMA
HS6ST1 = molecular target: HS6ST1
IKBKAP = molecular target: IKBKAP
IL7 = molecular target: IL7
IPO9 = molecular target: IPO9
ITFG1 = molecular target: ITFG1
ITGA2 = molecular target: ITGA2
ITFG2 = molecular target: ITFG2
ITGAM = molecular target: ITGAM
Also: reference of the scale not given here.

## TCTCTCCTGGAGTCGTCTGAGC
HCST
  sensor-assay potency score (higher = more potent): -1.45

## AAGTCTCCGGGGTAGTGCCGGG
HBQ1
  sensor-assay potency score (higher = more potent): -1.01

## TGTAGACTTTGCCATCTTCTTG
HCST
  sensor-assay potency score (higher = more potent): -1.11

## TTCCCTTCCTCGTCGCTGCTGC
HDGF
  sensor-assay potency score (higher = more potent): -0.283

## TTCCTCTAGGACCACCATCTGG
HCK
  sensor-assay potency score (higher = more potent): -1.25

## TCTGGGAGGACTGATAGCCGGA
HDGF
  sensor-assay potency score (higher = more potent): -0.805

## AGACTTTGCCATCTTCTTGGGC
HCST
  sensor-assay potency score (higher = more potent): -0.803

## TTGCCATCTTCTTGGGCGGGGC
HCST
  sensor-assay potency score (higher = more potent): -1.23

## TTCCGCTCTAGTAAACTTCTGG
HDHD2
  sensor-assay potency score (higher = more potent): 0.0507

## TTTCTCTCTGTCCTCTCAGTGG
HDGF
  sensor-assay potency score (higher = more potent): -1.16

## TAGACTTTGCCATCTTGGGCGG
HCST
  sensor-assay potency score (higher = more potent): -0.81

## TTCTCGTTCTTCTCCTTGGCTG
HDGF
  sensor-assay potency score (higher = more potent): -0.535

## TCAGGCATCTCGTCAATCCGGG
HDGF
  sensor-assay potency score (higher = more potent): -0.426

## TTCTCAGAGCTAAACTTCCAAA
HDGF
  sensor-assay potency score (higher = more potent): -1.28

## TCTCTCTCCTGGAGTCGTCTGA
HCST
  sensor-assay potency score (higher = more potent): -1.08

## TAGACTTTGCCATCTTCTTGGG
HCST
  sensor-assay potency score (higher = more potent): -0.36

## TTGGTGTGCTTGTTGTAGGTGG
HCK
  sensor-assay potency score (higher = more potent): -0.387

## TAAGGGAAGAGGTCTTTGGGGC
HDGF
  sensor-assay potency score (higher = more potent): -0.718

## TCAACTAGCAGCATGGGTCTGA
HDHD2
  sensor-assay potency score (higher = more potent): 0.908

## TCGTTGTCCTCAATGACCCGGG
HCK
  sensor-assay potency score (higher = more potent): -0.328

## TTTAGTGGTCTCGCTATCCCGG
HCK
  sensor-assay potency score (higher = more potent): -0.689

## TTGATGTAGACTTTGCCATCTT
HCST
  sensor-assay potency score (higher = more potent): -0.308

## AACAAGAGCCTGAAGTGCCAGG
HCST
  sensor-assay potency score (higher = more potent): -0.933

## TAGAAGTTGTACTTGAGCAGGT
HHATL
  sensor-assay potency score (higher = more potent): 0.918

## TACACAGCATACATCCAGGAGC
HHATL
  sensor-assay potency score (higher = more potent): -1.03

## TGACTGTCTTGCGCTTGGCGTG
HIST1H4A
  sensor-assay potency score (higher = more potent): -1.68

## TTGTCACGCAACACCTTGCGGT
HIST1H4A
  sensor-assay potency score (higher = more potent): -0.404

## TTGCCGCCGGTCGACTTGCGAG
HIST2H3A
  sensor-assay potency score (higher = more potent): -1.63

## TTAAAGTCCTGCGCGATCTCGC
HIST2H3A
  sensor-assay potency score (higher = more potent): -0.191

## TTGACTCCTTGATAAAGCCTGG
HKR1
  sensor-assay potency score (higher = more potent): -0.606

## TTGATTTCTCCAAATCCTGAGA
HKR1
  sensor-assay potency score (higher = more potent): -0.892

## ATAAACTTGAAAACAGCTGAGA
HKR1
  sensor-assay potency score (higher = more potent): -0.36

## TGGATGGCGCACAGGTTCGTGT
HIST2H3A
  sensor-assay potency score (higher = more potent): -1.93

## TTAACTTAGCACAAAAGCCTTG
HKR1
  sensor-assay potency score (higher = more potent): -0.326

## TTGTCTATGAAACAGATGAGGA
HLA-DRA
  sensor-assay potency score (higher = more potent): -0.94

## TTGATGAGGACTGACATACTGC
HKR1
  sensor-assay potency score (higher = more potent): -0.174

## TACCAGTACAGTCTCATGCATA
HKR1
  sensor-assay potency score (higher = more potent): -0.938

## TTAAGGTTTGACTTCAGGCTAA
HKR1
  sensor-assay potency score (higher = more potent): 0.0194

## TTGGGCATAATGGTCACGCGCT
HIST2H3A
  sensor-assay potency score (higher = more potent): -0.549

## TAAACAATAAGTACACAAGAGA
HLA-DRA
  sensor-assay potency score (higher = more potent): -0.861

## TAAACTCGCCTGATTGGTCAGG
HLA-DRA
  sensor-assay potency score (higher = more potent): -0.677

## TTCGTGAGTCACAATGCAGGAG
HLA-DMA
  sensor-assay potency score (higher = more potent): 0.512

## TCTCGCGTACCAGCCGCTGGAA
HIST2H3A
  sensor-assay potency score (higher = more potent): -1.89

## TCCGTCTTAAAGTCCTGCGCGA
HIST2H3A
  sensor-assay potency score (higher = more potent): -1.2

## AAGTCCTGCGCGATCTCGCGTA
HIST2H3A
  sensor-assay potency score (higher = more potent): -1.16

## ATTTCGTGAGTCACAATGCAGG
HLA-DMA
  sensor-assay potency score (higher = more potent): -1.4

## TCTTCAGTGATCTTCTCTCTAA
HLA-DRA
  sensor-assay potency score (higher = more potent): -0.905

## TCGTGAGTCACAATGCAGGAGA
HLA-DMA
  sensor-assay potency score (higher = more potent): -0.908

## TTGCTGGATCATCCACTCGCAG
HLA-DMA
  sensor-assay potency score (higher = more potent): -1.31

## TAACTTAGCACAAAAGCCTTGC
HKR1
  sensor-assay potency score (higher = more potent): 0.138

## TGCTGGATCATCCACTCGCAGA
HLA-DMA
  sensor-assay potency score (higher = more potent): -1.77

## TTGACTTCCACGTAAAGCCTCG
HKR1
  sensor-assay potency score (higher = more potent): -0.345

## TTGCGGATCAGCAGCTCCGTGG
HIST2H3A
  sensor-assay potency score (higher = more potent): -1.49

## TTCTGCTGCATTGCTTTTGCGC
HLA-DRA
  sensor-assay potency score (higher = more potent): -0.581

## TTTGGTATCTAGCAATGGCTGA
HKR1
  sensor-assay potency score (higher = more potent): -0.389

## TTCACTGTCAGCATGGGTGGGA
HLA-DMA
  sensor-assay potency score (higher = more potent): 0.0511

## TACCTCTGGAGGTACATTGGTG
HLA-DRA
  sensor-assay potency score (higher = more potent): -0.943

## TTTGACTCCTTGATAAAGCCTG
HKR1
  sensor-assay potency score (higher = more potent): -0.108

## TACTTTGTCTGTTTCCTCTAGA
HKR1
  sensor-assay potency score (higher = more potent): 0.778

## TGGACTTCTGGTAGCGCCGGAT
HIST2H3A
  sensor-assay potency score (higher = more potent): -1.34

## TTGGAGTAGGAGCTTCAGGGAC
HLA-DMA
  sensor-assay potency score (higher = more potent): -1.01

## TTAGAGTACGGAGCAATCGAAG
HLA-DRA
  sensor-assay potency score (higher = more potent): -1.52

## TCAGCGTGAACACTTCAGCGAT
HLA-DMA
  sensor-assay potency score (higher = more potent): -1.13

## TTCGTGTCTTCGAACAGCCCCA
HIST2H3A
  sensor-assay potency score (higher = more potent): -0.563

## TGTGTAGCGGTCAATTTCGTGA
HLA-DMA
  sensor-assay potency score (higher = more potent): -0.684

## TTACTGACAAAACAGACCAAAG
HLA-DMA
  sensor-assay potency score (higher = more potent): -1.69

## TAATGGTCACGCGCTTGGCGTG
HIST2H3A
  sensor-assay potency score (higher = more potent): -1.65

## TAGATGATGAGAACAATGCCCA
HLA-DMA
  sensor-assay potency score (higher = more potent): -0.0715

## TGGCGCACAGGTTCGTGTCTTC
HIST2H3A
  sensor-assay potency score (higher = more potent): -0.891

## TTGGTGAGGGACACACTCCCGG
HS6ST1
  sensor-assay potency score (higher = more potent): -0.875

## TTTGTCTATAGTAAACCGCTGA
IKBKAP
  sensor-assay potency score (higher = more potent): -0.157

## TAAAGATTTATTTTCTTCCAAA
IL7
  sensor-assay potency score (higher = more potent): -1.11

## TTTGTATTTCGTACTACTGTTG
IPO9
  sensor-assay potency score (higher = more potent): -0.688

## TATCAATGCACTGTGATTCTTG
ITFG1
  sensor-assay potency score (higher = more potent): 0.396

## TATTGCTGAAATCTTGTAGGAC
ITFG1
  sensor-assay potency score (higher = more potent): 0.541

## TTGACTGAGCGCTAACACCAGC
ITGA2
  sensor-assay potency score (higher = more potent): -1.15

## TAAATCTCCATAGCCATCCAAG
ITGA2
  sensor-assay potency score (higher = more potent): -1.12

## TGAACTGTGATTTCTGTCCTGC
ITGA2
  sensor-assay potency score (higher = more potent): 0.82

## TTAACGTATCGTTATCAACGTC
ITFG2
  sensor-assay potency score (higher = more potent): -0.293

## TTTAGGTCTGTCAGCTCCCAGT
ITFG1
  sensor-assay potency score (higher = more potent): -0.933

## TTCCTTGCCTTTCACCACCTGA
ITGAM
  sensor-assay potency score (higher = more potent): -0.688

## TTCTCTTGGAAGGTCATTGCGT
ITGAM
  sensor-assay potency score (higher = more potent): -0.213

## TTCGTATAGATTTTTCTCCAGA
ITFG1
  sensor-assay potency score (higher = more potent): -0.843

## TAAACAGGTAGACTCTTCCTTC
ITGA2
  sensor-assay potency score (higher = more potent): 0.446
